In PubChem BioAssay AID652015 (National Center for Advancing Translational Sciences (NCATS), 2013):
Inconclusive results are not listed. A number with no mark means an inactive call. The call rests on the fitted dose curve; in most records, active means well fitted inhibition curve with a large enough effect; inconclusive means small, poorly fitted or top-dose-only effect; inactive means no such curve, though single readings can be large or run the other way.

Each molecule was assayed against Coelenterazine h 2-monooxygenase (Renilla reniformis) (UniProt P27652) (assay: qHTS Assay for Inhibitors of Sea Pansy Luciferase from the GSK Published Protein Kinase Inhibitor Set). Details: purified Renilla luciferase, luminescence; series mostly up to 57.5 µM; activity change, negative = inhibition: at the top concentration.
Procedure, shortened: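 qHTS (roughly 60 uM down to 300 pM) against 1 nM Renilla luciferase, substrate coelenterazine h 5 uM, Tris acetate pH 7.5 buffer with NaCl, Tween-20 and BSA. Luminescence measured after an average 2 min incubation.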

Coelenterazine h 2-monooxygenase (Renilla reniformis), sequence (P27652 whole entry, looked up): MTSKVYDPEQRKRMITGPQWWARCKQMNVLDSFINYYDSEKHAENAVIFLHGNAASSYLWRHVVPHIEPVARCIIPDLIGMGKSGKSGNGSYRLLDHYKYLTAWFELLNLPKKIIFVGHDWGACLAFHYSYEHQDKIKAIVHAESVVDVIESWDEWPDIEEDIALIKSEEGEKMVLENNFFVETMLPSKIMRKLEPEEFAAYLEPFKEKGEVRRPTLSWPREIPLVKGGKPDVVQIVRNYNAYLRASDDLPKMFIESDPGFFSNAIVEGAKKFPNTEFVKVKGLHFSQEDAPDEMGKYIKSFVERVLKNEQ

Row | SMILES | activity change, negative = inhibition [%]
1 | Nc1nc(-c2ccc(F)cc2)c(-c2ccc3ncccc3n2)s1 | 21.4
2 | Cc1nnc(-c2ccc(C)c(-c3ccc(C(=O)Nc4cccc(C#N)c4)cc3)c2)o1 | 10.9
3 | COc1cc2ncn(-c3cc(OCc4ccccc4C(F)(F)F)c(C(N)=O)s3)c2cc1OC | 18.7
4 | Cc1cc(O)cc(C)c1C=Cc1cncc(C(=O)N(C)C)c1 | 3.41
5 | CNC(=O)c1cccc(C#Cc2cncnc2Nc2ccc(OCc3cccc(F)c3)c(Cl)c2)c1 | 4.44
6 | CNC(=O)c1ncccc1Nc1nc(Nc2cc3c(cc2OC)CCCN3C(=O)CN(C)C)nc2[nH]ccc12 | 73.7
7 | O=S(=O)(CCOCc1ccc(-c2ccc3ncnc(Nc4ccc(OCc5cccc(F)c5)c(Cl)c4)c3c2)o1)c1ccccc1 | 34.9
8 | NC(=O)c1ccc2c(-c3ccnc(NCCCO)n3)c(-c3ccc(F)cc3)nn2c1 | 31.6
9 | COc1cccc(Nc2nccc(-c3cnn4ncccc34)n2)c1 | 51.7
10 | CCn1cc(-c2ccnc3[nH]ccc23)c(-c2cccc(NC(=O)Nc3ccc(OCc4ccccc4)cc3)c2)n1 | 36.7
11 | COc1cc(N2CCN(C(C)C)CC2)ccc1Nc1nc(Nc2ccc(F)cc2C(=O)NCC(O)CO)c2cc[nH]c2n1 (centres undefined) | 29.4
12 | NS(=O)(=O)c1ccc(Nc2cc(-c3cccc(O)c3)[nH]n2)cc1 | 3.85
13 | CC1=C(C(=O)Nc2ccc3[nH]ncc3c2)C(c2ccc3ccccc3c2)CC(=O)N1 (centres undefined) | 32.4
14 | NS(=O)(=O)c1cccc(Nc2cc(-c3ccc(F)cc3)[nH]n2)c1 | 39.1
15 | O=C(Nc1ccc(Oc2ccc3nc(NC(=O)c4ccccc4)[nH]c3c2)cc1)Nc1cc(C(F)(F)F)ccc1F | 4.44
16 | CCNC(=O)OC1CNC(C#Cc2cc3ncnc(Nc4ccc(OCc5cccc(F)c5)c(Cl)c4)c3s2)C1 (centres undefined) | 39.2
17 | COC(=O)Nc1nc2ccc(Oc3ccc(NC(=O)Nc4cc(C(F)(F)F)ccc4F)cc3)cc2s1 | 22.7
18 | ON=C1CCc2cc(-c3nc(C4CCNCC4)[nH]c3-c3ccncc3)ccc21 | 46.1
19 | COc1ccc2cc(-c3c(-c4ccncc4)nc(-c4ccc(S(C)=O)cc4)n3C)ccc2c1 (centres undefined) | 17.1
20 | CC1=C(C(=O)Nc2cc(Cl)c3[nH]ncc3c2)C(c2ccc(C(F)(F)F)cc2)CC(=O)N1 (centres undefined) | 14.7

Row | SMILES | activity change, negative = inhibition [%]
21 | COc1cc(Nc2ncc(-c3ccccc3)o2)cc(OC)c1 | 12.4
22 | Nc1nc(-c2ccccn2)c(-c2ccc3ncccc3n2)s1 | 20.8
23 | CCn1c(-c2nonc2N)nc2ccncc21 | 12.6
24 | c1cnn2ncc(-c3ccnc(NCCCN4CCOCC4)n3)c2c1 | 20.5
25 | NC(=O)Cc1ccccc1Oc1nccc(-c2c(-c3ccc(F)cc3)ncn2C2CCNCC2)n1 | 36.4
26 | Fc1ccc(-c2nn3ncccc3c2-c2ccnc(Nc3ccc4c(c3)OCCO4)n2)cc1 | 39.4
27 | c1ccc(COc2ccc(Nc3ncnc4ccc(-c5ccco5)cc34)cc2)cc1 | 22.2
28 | CS(=O)(=O)CCNCc1ccc(-c2ccc3ncnc(Nc4ccc(OCc5ccccc5)c(Br)c4)c3c2)o1 | 19.8
29 | NC(=O)c1ccc(-c2nc(-c3ccc4c(c3)OCO4)c(-c3ccccn3)[nH]2)cc1 | 0.676
30 | CCN(CC)S(=O)(=O)c1ccc(OC)c(Nc2ncc(-c3ccccc3)o2)c1 | 52.6
31 | CS(=O)(=O)CCNCc1cc(-c2cc3c(Nc4ccc(OCc5cccc(F)c5)c(Cl)c4)ncnc3s2)cs1 | 36.3
32 | CS(=O)(=O)CCNCc1ccc(-c2ccc3ncnc(Nc4ccc(OCc5ccccc5)cc4)c3c2)o1 | 16.4
33 | CS(=O)(=O)Nc1cccc(-c2ccc3c(NC(=O)C4CC4)n[nH]c3c2)c1 | 17.4
34 | CNC(=O)c1cncc(C=Cc2ccccc2Cl)c1 | 5.6
35 | Cc1nnc(-c2ccc(C)c(-c3ccc(C(=O)NCc4ccc(Cl)cc4)cc3)c2)o1 | 0.683
36 | O=C1N=c2ccc(N=Cc3c(O)[nH]c4ccccc34)cc2=N1 | 21.9
37 | O=C(Nc1ccc(Oc2ccc3nc(NC(=O)c4ccco4)[nH]c3c2)cc1)Nc1cc(C(F)(F)F)ccc1F | 10.1
38 | CCn1c(-c2nonc2N)nc2cncc(C(=O)N3CCC(N)C3)c21 (centres undefined) | 2.39
39 | CN1CCC(C(=O)Nc2n[nH]c3nc(-c4ccc(O)cc4)c(Br)cc23)CC1 | 10.1
